We go through five compounds from PubChem BioAssay (NCATS).

Several values for one entry are separate records, joined by “and”; a condition that tells them apart may be missing. Equal entries are not always repeated. A number with no mark means an inactive call. Results filed as inconclusive are left out. Activity calls are given as the source filed them. Unless noted, the call rests on the fitted dose curve; in most records, active means well fitted curve in the direction sought with a large enough effect; inconclusive means small, poorly fitted or top-dose-only effect, or another doubt; inactive means no such curve, though single readings can be large; an effect the other way counts as inactive or inconclusive. Some results are limits rather than exact numbers.

The nature of assay [1]: Cell Viability - BJ (AID 421; calls by dose curve;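 further: potency means the concentration at half of the fitted maximal effect; cells exposed to compound for 40 hours at 37 °C before readout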). As to conditions: BJ fibroblast viability, qHTS. In short, it runs like this:
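Cytotoxicity in human BJ foreskin fibroblasts is scored as loss of cellular ATP after a 40-hour exposure, measured by luciferase luminescence. Controls are DMSO and 100 uM tamoxifen.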
In general terms: Quantitative high-throughput screening tests each substance at several concentrations.

The nature of assay [2]: Cellular Toxicity (caspase-3) HepG2 (AID 654).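 Further: cells exposed to compound for 16 hours before reading; 0% = DMSO alone and 100% = caspase signal from 100 µM tamoxifen.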 As to conditions: HepG2 caspase-3 activation, luminescence, 0% = DMSO only, 100% = tamoxifen; series mostly up to 92.2 µM. An outline of the steps: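 qHTS, HepG2, 1500 cells/well, complete medium; cpd 16 h 37 °C; Caspase-Glo 3/7, 20 min RT; lum. Norm: DMSO vs 100 uM tamoxifen; AC50 Hill fit.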
Assay [3] is described as follows: Cellular Toxicity (caspase-3) BJ (AID 658).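 Further: cells exposed to compound for 16 hours.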 To be noted: BJ fibroblasts, luminescence, normalized: DMSO 0%, staurosporine 100%; series mostly up to 91.7 µM. In short, it runs like this:
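Readout: Caspase-Glo 3/7 luminescence increase in BJ cells after 16 hr treatment at 37 °C. Staurosporine and tamoxifen served as positive controls; AC50 values came from Hill modelling of data normalized to DMSO and 10 uM staurosporine.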

A short description of assay [4]: Cellular Toxicity (caspase-3) MRC-5 (AID 659). As to conditions: MRC-5 cells, luminescence, normalized: DMSO 0%, 10 µM staurosporine 100%; series mostly up to 91.7 µM. An outline of the steps: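 Concentration-dependent caspase 3/7 activation is measured in human normal lung fibroblasts (MRC-5) following 16-hour treatment. AC50 values come from standard Hill-equation modeling of luminescence normalized to DMSO and 10 uM staurosporine.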

Assay [5] can be described thus: Cellular Toxicity (caspase-3) Hek293 (AID 664).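 Further: cells exposed to compound for 16 h at 37 °C before readout.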 As to conditions: HEK293 caspase-3 activation, DMSO = 0%, 100 µM tamoxifen = 100%; at 92.2 µM (top of the series). An outline of the steps:
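Activation of caspase-3/7 is measured as increased luminescence from cleaved peptide-aminoluciferin substrate in HEK293 cells treated 16 hours at 37 °C. AC50 values come from Hill-equation fits of concentration-response data.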

A short description of assay [6]: Cellular Toxicity (caspase-3) N2a (AID 665).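 Further: compound exposure lasted 16 h at 37 °C before readout.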 As to conditions: N2a cells, luminescence, normalized: DMSO 0%, 10 µM staurosporine 100%; series mostly up to 92.2 µM. In short, it runs like this:
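Plated mouse neuroblastoma N2a cells received titrated compounds for 16 h in complete medium. Caspase activity was then detected with a peptide-aminoluciferin luminescent reagent.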

Assay [7] is described as follows: Cellular Toxicity (caspase-3) NIH 3T3 (AID 666).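 Further: caspase signal read after 16 h compound exposure.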 Further: potency means the concentration at half of the fitted maximal effect.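 On caspase-3 activation: 0% = DMSO basal and 100% = 100 µM tamoxifen stimulation.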 To be noted: NIH 3T3 caspase-3 activation, apoptosis/toxicity; series mostly up to 92.2 µM. In short, it runs like this:
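Concentration-response qHTS in NIH 3T3 mouse fibroblasts scores caspase-3/7 activation as rising luminescence after 16 hr compound exposure. Signals are scaled between DMSO-only and 100 uM tamoxifen.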

The nature of assay [8]: Cell Viability - LYMP2-001 (AID 921). Further: nearly all actives have a fitted effect of over 70% in size. Further: potency means the concentration at half of the fitted maximal effect. As to conditions: LYMP2-001 lymphoblastoid cell viability; series mostly up to 92.2 µM. In short, it runs like this: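 Cellular ATP loss read by luciferase luminescence after 24 h compound exposure at 37 C in complete medium. LYMP2-001 lymphoblastoid cells, 2500/well; qHTS concentration-response data fitted with Hill equation for AC50.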

A short description of assay [9]: MultiTox-Fluor Cytotoxicity Assay - LYMP1-001 - Dead Cells (AID 946). To be noted: LYMP1-001 lymphoblastoid cells, dead-cell protease fluorescence; series mostly up to 92.2 µM. An outline of the steps: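 Seed 2500 LYMP1-001 cells/well, incubate 5 hr at 37 C; add compound, 16 hr at 37 C; add MultiTox-Fluor reagent, 60 min RT; read dead-cell fluorescence Ex/Em=485/520. Normalize to DMSO and 15 uM tetraoctylammonium bromide.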

The nature of assay [10]: Cell Viability - LYMP2-021 (AID 974).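 Further: compound exposure lasts 24 hours at 37 °C; nearly all actives have a fitted effect of over 55% in size.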 Further: potency means the concentration at half of the fitted maximal effect. As to conditions: LYMP2-021 lymphoblastoid cells viability; series mostly up to 92.2 µM. In short, it runs like this: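 Concentration-response cytotoxicity in a human lymphoblastoid line: 24 hr treatment at 37 C in complete culture medium, tetraoctylammonium bromide as positive control, luminescent ATP quantitation as viability measure.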

Assay [11] can be described thus: Cell Viability - LYMP2-006 (AID 978). Further: nearly all actives have a fitted effect of over 60% in size. Further: potency means the concentration at half of the fitted maximal effect. As to conditions: LYMP2-006 lymphoblastoid cell viability, qHTS; series mostly up to 92.2 µM. In short, it runs like this: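 Potency values are Hill-fit AC50s for decreases in intracellular ATP (CellTiter-Glo luminescence). LYMP2-006 lymphoblastoid cells, 2500 per well, were exposed to compound in complete culture medium for 24 hr at 37 C.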

Assay [12] is described as follows: qHTS Assay for Identification of Small Molecule Inducers of Hypoxia Response (AID 2120; active means well fitted curve in the direction sought with a large enough effect in the signal ratio, with a control signal flat, not every such curve was filed as active; the % refers to the signal ratio; further: 0% is about no effect). To be noted: hypoxia response reporter cells, beta-lactamase ratio readout; series mostly up to 104 µM. In short, it runs like this:
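Induction of beta-lactamase reporter activity was measured in CellSensor HRE-bla ME-180 cells after 17 h compound treatment at 37 degrees C, using CCF4 substrate and the 460nm/530nm emission ratio to derive AC50 values.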

The target in assay [13] is Peroxisome proliferator-activated receptor alpha (Homo sapiens) (UniProt Q07869). The assay can be described thus: qHTS assay for small molecule agonists of the peroxisome proliferator-activated receptor alpha (PPARalpha) signaling pathway (AID 651778). Further: % of control where 0% means no effect. To be noted: PathHunter PPARalpha complementation, chemiluminescence, 6 h; stronger effect = higher value. In short, it runs like this:
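Chemiluminescence from complemented enzyme reported PPARalpha activation in cells after 6 hr of compound treatment at 37 C. The detection reagent was incubated for 60 min at room temperature, and compounds were scored as agonists.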

A short description of assay [14]: qHTS assay for cell viability of the p53RE-bla HCT-116 cell line (AID 743292). Further: on the % scale 0 is the no-effect control and ±100 the full control effect; nearly all actives have a fitted effect of over 55% in size. As to conditions: p53RE-bla HCT-116 viability, ATP luminescence, 16 h; series mostly up to 95 µM. In short, it runs like this:
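Intracellular ATP of p53RE-bla HCT-116 cells measured by luciferase luminescence following 16 h compound incubation at 37 C; DMSO-only wells served as vehicle controls.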

Assay [15] can be described thus: MultiTox-Fluor Cytotoxicity Assay - LYMP1-002 - Live Cells (AID 955).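 Further: cells exposed to compound for 16 hours; on the % scale 0 is the no-effect control and ±100 the full control effect.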 To be noted: LYMP1-002 lymphoblastoid live-cell protease fluorescence viability; series mostly up to 46.1 µM. In short, it runs like this:
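Cytotoxicity in the human lymphoblastoid line LYMP1-002 is measured as loss of live-cell protease activity after 16 h treatment in complete culture medium. AC50 is derived from Hill-equation fits of qHTS concentration-response data.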

Assay [16] is described as follows: MultiTox-Fluor Cytotoxicity Assay - LYMP1-003 - Dead Cells (AID 961). Further: nearly all actives have a fitted effect of over 70% in size. To be noted: LYMP1-003 lymphoblastoid cells, dead-cell protease fluorescence; series mostly up to 92.2 µM. In short, it runs like this: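 LYMP1-003 lymphoblastoid, 2500 cells/well, 5 hr settle then 16 hr cpd at 37 C; MultiTox-Fluor reagent 60 min RT; Ex/Em 485/520 dead-cell signal; norm. DMSO = 0%, 15 uM tetraoctylammonium bromide = 100%; Hill AC50.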

Assay [17] in a line: MultiTox-Fluor Cytotoxicity Assay - LYMP1-003 - Live Cells (AID 962).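 Further: cells exposed to compound for 16 hours at 37 °C; 0% = DMSO only and full loss = 92 µM tetraoctylammonium bromide; cytotoxic hits lower the live-cell protease signal.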 To be noted: LYMP1-003 lymphoblastoid cells, MultiTox-Fluor live-cell protease fluorescence; series mostly up to 92.2 µM. In short, it runs like this: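 Cells plated at 2500 per well and incubated 5 hr; compounds added and incubated 16 hr at 37 C; MultiTox-Fluor reagent added for 60 min at room temperature; fluorescence of liberated AFC measured at 405/510 nm.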

Assay [18] is described as follows: Cell Viability - LYMP2-025 (AID 976).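 Further: plate controls were DMSO only for no effect and tetraoctylammonium bromide control for full effect.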 As to conditions: LYMP2-025 lymphoblastoid cell viability; series mostly up to 92.2 µM. An outline of the steps:
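In qHTS format, LYMP2-025 lymphoblastoid cells in complete culture medium received compound for 24 hr; ATP-based CellTiter-Glo signal gave viability, with AC50 derived by Hill equation.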

Assay [19] in a line: Cell Viability - LYMP1-002 - Assay at 24 hr (AID 993). Further: on the % scale 0 is the no-effect control and ±100 the full control effect. As to conditions: LYMP1-002 lymphoblastoid cells viability; series mostly up to 92.2 µM. In short, it runs like this:
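qHTS, LYMP1-002 lymphoblastoid, 24 h cpd, 37 C, CellTiter-Glo ATP luminescence; AC50 via Hill eq.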

A short description of assay [20]: Cell Viability - LYMP1-002 - Assay at 40 hr (AID 994).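 Further: 0% = DMSO only and full inhibition = 92 µM tetraoctylammonium bromide; nearly all actives have a fitted effect of over 60% in size.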 To be noted: LYMP1-002 lymphoblastoid cell viability; series mostly up to 92.2 µM. In short, it runs like this:
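Viability in the human lymphoblastoid line was measured as intracellular ATP via CellTiter-Glo after 40 hr compound exposure. Tetraoctylammonium bromide served as positive control.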

Sequence of Peroxisome proliferator-activated receptor alpha (Homo sapiens) (Q07869 whole entry, looked up): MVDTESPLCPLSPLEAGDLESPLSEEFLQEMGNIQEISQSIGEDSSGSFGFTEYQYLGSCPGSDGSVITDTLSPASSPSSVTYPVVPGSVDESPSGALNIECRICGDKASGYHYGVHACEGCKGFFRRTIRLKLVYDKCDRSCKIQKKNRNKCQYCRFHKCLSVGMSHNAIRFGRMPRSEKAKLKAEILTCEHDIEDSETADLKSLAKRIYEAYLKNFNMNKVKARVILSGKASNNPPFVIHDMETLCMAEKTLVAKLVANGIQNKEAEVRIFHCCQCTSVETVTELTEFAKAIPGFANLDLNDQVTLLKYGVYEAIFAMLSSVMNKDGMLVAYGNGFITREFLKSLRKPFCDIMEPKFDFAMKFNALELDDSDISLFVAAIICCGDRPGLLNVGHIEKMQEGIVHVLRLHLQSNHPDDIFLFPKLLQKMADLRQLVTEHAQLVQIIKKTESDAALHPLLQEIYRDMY

As to `CN(C)c1ccc(N)cc1`, the Potency in assay [1] is 28.3 µM (active); in [8], 50.1 µM (active); in assay [10], 63.1 µM (active); in [11], 50.1 µM (active). Also, the result in assay [2], in [3], in [4], in assay [6] and in assay [9] was inactive. Further, in assay [5], the caspase-3 activation was 2.4%. Further, the Potency entry in assay [7], in [12] and in assay [14] was “inactive” in each case. Moreover, in [13], the max response is 11.3%.

For the compound `O=[N+]([O-])c1c(Cl)c(Cl)c(Cl)c(Cl)c1Cl`, the Potency in assay [1] is above 92 µM; in assay [7], 31.6 µM (active). Further, the compound was classed as inactive in assay [2], in assay [3], in assay [4], in [6], in assay [15] and in assay [17]. Also, the caspase-3 activation in [5] is 2.86%. Moreover, the Potency result in [8], in assay [16], in assay [10], in [18], in assay [11] and in [19] was “inactive” each time. In addition, the Potency result in [20], in assay [12] and in [14] was “inactive” in each case. Further, the max response in [13] was 3.1% and -1.25%.

For the compound `Nc1cc(Cl)ccc1O`, the Potency in assay [1] is above 92 µM. Also, the compound was classed as inactive in assay [2], in assay [3], in assay [4], in assay [6], in [9] and in [15]. For the same compound, the result in [17] was inactive. Moreover, in assay [5], the caspase-3 activation is 4.86%. Moreover, the Potency entry in [7], in assay [8], in assay [10], in assay [18], in [11] and in assay [19] was “inactive” throughout. Further, the Potency entry in assay [12] and in [14] was “inactive” throughout. In addition, the max response in assay [13] was 0.902%.

In the case of `ClCC(Cl)Cl`, the Potency in [1] is above 92 µM. The compound was classed as inactive in assay [2], in assay [3], in [4], in [6], in assay [9] and in assay [15]. Besides, in [17], the result was inactive. Moreover, the caspase-3 activation in [5] is -0.541%. For the same compound, the Potency entry in [7], in [8], in [16], in assay [10], in [18] and in [11] was “inactive” in each case. Besides, the Potency entry in assay [19], in [20], in assay [12] and in assay [14] was “inactive” each time. Besides, the max response in assay [13] was 4.99%.

In the case of `Nc1ccc([N+](=O)[O-])cc1N`, the Potency in [1] is above 92 µM. The compound was classed as inactive in assay [2], in assay [3], in [4], in [6], in assay [9] and in assay [15]. Further, in assay [17], the compound was called inactive. Moreover, the caspase-3 activation in [5] was 0.611%. Also, the Potency entry in assay [7], in assay [8], in [16], in [10], in assay [18] and in assay [11] was “inactive” each time. In addition, the Potency entry in assay [19], in assay [20], in [12] and in assay [14] was “inactive” throughout. Besides, the max response in assay [13] is -9.77% and -2.05%.
